Assay results taken from PubChem BioAssay AID1159580 (chemical genetic matrix, 2015).
“And” between values parts separate entries of the source, which are not always exact repeats. Equal entries are not always repeated. Screen size: about 5,500 compounds; about 2,000 (36%) were called active. Not shown: some 18% with an inconclusive outcome. Cut-off read from the data, not from the text of the source: active = normalized growth mostly below about 0.91 (no sharp cut-off); inconclusive = no clear call, values can overlap the other calls; inactive = mostly above about 0.92. This is one part of the list.

Assay: chemical genetic growth profiling, strain panel (AID 1159580);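 note: tested at 20 µM; growth read once vehicle control cultures reached saturation at 30 °C; 1 = growth at the plate median or of vehicle wells; lower values mean less growth of the strain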
Settings: S. cerevisiae deletion strains, growth OD

Measured: normalized growth

CCN(CC)CCOC(=O)C(c1ccccc1)c1ccccc1
inactive: locus YAL013W, strain DEP1, active compounds read low 0.982 | locus YAL021C, strain ccr4, active compounds read low 0.964 | locus YAL026C, strain drs2, active compounds read low 0.975 | locus YAL030W, strain snc1, active compounds read low 0.948 | locus YBL061C, strain skt5, active compounds read low 0.965 | locus YBR009C, strain hhf1, active compounds read low 0.99 | locus YBR021W, strain FUR4, active compounds read low 0.989 | locus YBR023C, strain chs3, active compounds read low 0.957 | locus YBR171W, strain sec66, active compounds read low 0.971 | locus YBR229C, strain ROT2, active compounds read low 1 | locus YBR231C, strain swc5, active compounds read low 0.967 | locus YBR279W, strain paf1, active compounds read low 0.971 | locus YCL011C, strain gbp2, active compounds read low 0.948 | locus YCL016C, strain dcc1, active compounds read low 0.987 | locus YCL029C, strain bik1, active compounds read low 0.979 | locus YCL069W, strain vba3, active compounds read low 0.976 | locus YCR088W, strain abp1, active compounds read low 0.968 | locus YDL005C, strain med2, active compounds read low 0.958 | locus YDL035C, strain GPR1, active compounds read low 0.988 | locus YDL040C, strain nat1, active compounds read low 0.972 | locus YDL074C, strain BRE1, active compounds read low 1.01 | locus YDL101C, strain DUN1, active compounds read low 0.995 | locus YDL134C, strain PPH21, active compounds read low 0.997 | locus YDL185W, strain tfp1, active compounds read low 0.96 | locus YDL192W, strain arf1, active compounds read low 0.989 | locus YDR001C, strain nth1, active compounds read low 0.964 | locus YDR069C, strain doa4, active compounds read low 0.936 | locus YDR101C, strain arx1, active compounds read low 1.01 | locus YDR137W, strain rgp1, active compounds read low 0.994 | locus YDR159W, strain sac3, active compounds read low 0.947 | locus YDR162C, strain NBP2, active compounds read low 0.961 | locus YDR195W, strain ref2 0.889 | locus YDR297W, strain sur2, active compounds read low 0.974 | locus YDR318W, strain mcm21, active compounds read low 0.986 | locus YDR334W, strain swr1, active compounds read low 0.943 | locus YDR335W, strain msn5, active compounds read low 0.976 | locus YDR388W, active compounds read low 1 | locus YDR392W, strain spt3, active compounds read low 1.01 | locus YDR502C, strain sam2, active compounds read low 1 | locus YEL003W, strain gim4, active compounds read low 0.972 | locus YEL037C, strain rad23, active compounds read low 0.973 | locus YEL061C, strain CIN8 (second series), active compounds read low 0.957 | locus YEL061C, strain CIN8, active compounds read low 0.987 | locus YER015W, strain faa2, active compounds read low 0.984 | locus YER016W, strain bim1, active compounds read low 0.976 | locus YER110C, active compounds read low 0.968 | locus YER111C, strain swi4, active compounds read low 0.957 | locus YER155C, strain BEM2 (second series), active compounds read low 0.951 | locus YER155C, strain BEM2, active compounds read low 1.01 | locus YER167W, strain BCK2, active compounds read low 0.993 | locus YFR010W, strain ubp6, active compounds read low 0.959 | locus YGL078C, strain dbp3, active compounds read low 0.987 | locus YGL086W, strain mad1, active compounds read low 0.995 | locus YGL167C, strain pmr1, active compounds read low 0.962 | locus YGL173C, strain kem1, active compounds read low 0.98 | locus YGL227W, strain vid30, active compounds read low 0.961 | locus YGL240W, strain doc1, active compounds read low 0.963 | locus YGL248W, strain PDE1, active compounds read low 1.01 | locus YGL253W, strain hxk2, active compounds read low 0.97 | locus YGR135W, strain pre9, active compounds read low 0.955 | locus YGR229C, strain SMI1, active compounds read low 0.979 | locus YGR252W, strain gcn5, active compounds read low 0.994 | locus YHR013C, strain ard1, active compounds read low 0.964 | locus YHR027C, strain rpn1, active compounds read low 0.971 | locus YHR030C, strain SLT2, active compounds read low 0.981 and 0.995 | locus YHR079C, strain IRE1 (second series), active compounds read low 0.99 | locus YHR079C, strain IRE1, active compounds read low 0.986 | locus YHR094C, strain hxt1, active compounds read low 0.993 | locus YHR129C, strain ARP1, active compounds read low 0.99 | locus YHR142W, strain chs7, active compounds read low 0.967 | locus YHR200W, strain rpn10, active compounds read low 0.975 | locus YIL066C, strain RNR3, active compounds read low 1 | locus YIL073C, strain SPO22, active compounds read low 0.935 | locus YIL125W, strain kgd1, active compounds read low 1 | locus YIR030C, strain dcg1, active compounds read low 0.987 | locus YJL092W, strain hpr5, active compounds read low 0.964 | locus YJL095W, strain BCK1 (second series), active compounds read low 0.973 | locus YJL095W, strain BCK1, active compounds read low 1.02 and 0.981 | locus YJL115W, strain asf1, active compounds read low 0.949 | locus YJL129C, strain trk1, active compounds read low 0.972 | locus YJL134W, strain LCB3, active compounds read low 0.989 | locus YJL154C, strain vps35, active compounds read low 0.959 | locus YJL164C, strain tpk1, active compounds read low 0.993 | locus YJL166W, strain qcr8, active compounds read low 0.958 | locus YJL168C, strain set2, active compounds read low 1 | locus YJL187C, strain SWE1 (second series), active compounds read low 1.01 | locus YJR043C, strain POL32, active compounds read low 0.998 | locus YJR066W, strain TOR1, active compounds read low 0.963 | locus YKL009W, strain mrt4, active compounds read low 0.959
